The record followed here is PubChem BioAssay (NCI).

SMILES strings stand for the structures. The panel holds about 79,000 compounds, 15% with a hit somewhere; the sample as a whole holds those more often. A number with no mark means an inactive call. Calls of active or inactive are those of the source. Rule as the data show it: active = growth inhibition above about 70%; inactive = the rest.

Assay [1] in a line: NCI Yeast Anticancer Drug Screen. Data for the rad50 strain (AID 155).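 Also: 0% = growth of vehicle-only cultures of the same strain.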 The note with it: S. cerevisiae rad50 strain growth inhibition; at 50.0 µM; active compounds read high. The gist of the method:
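Yeast carrying a defined DNA repair defect were exposed to test compounds, and growth was compared with vehicle-treated controls to give percent inhibition.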

A short description of assay [2]: NCI Yeast Anticancer Drug Screen. Data for the mec2-1 strain (AID 157). As to conditions: S. cerevisiae mec2-1 strain, at 50.0 µM, active compounds read high. The gist of the method: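 Each compound was tested on mec2-1 yeast, a strain altered in DNA damage repair or cell cycle control. Growth inhibition is reported relative to vehicle.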
Assay [3] in a line: NCI Yeast Anticancer Drug Screen. Data for the sgs1 mgt1 strain (AID 161).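 Also: 0% = growth of cultures given vehicle only.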 As to conditions: S. cerevisiae sgs1 mgt1 strain, at 50.0 µM, active compounds read high. The gist of the method:
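Mutant yeast exposed to compound; growth scored against vehicle-only wells.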

Assay [4] can be described thus: NCI Yeast Anticancer Drug Screen. Data for the cln2 rad14 strain (AID 165).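 Also: 0% = growth equal to vehicle treated cultures.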 The note with it: S. cerevisiae cln2 rad14 strain, at 50.0 µM, active compounds read high. The gist of the method: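 Test compounds were added to cln2 rad14 yeast cultures; inhibition of growth was then determined by comparison with vehicle treatment.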
Assay [5] is described as follows: NCI Yeast Anticancer Drug Screen. Data for the bub3 strain (AID 167). The note with it: S. cerevisiae bub3 mutant strain, at 50.0 µM, active compounds read high. The gist of the method:
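Compounds were applied to a genetically altered yeast strain carrying a cell-cycle control defect. Growth inhibition was scored against vehicle-treated controls.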

Assay [6] is described as follows: NCI Yeast Anticancer Drug Screen. Data for the mlh1 rad18 strain (AID 175). The note with it: S. cerevisiae mlh1 rad18 strain growth inhibition; at 50.0 µM; active compounds read high. The gist of the method:
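Inhibition values reflect reduced growth of mutant yeast versus vehicle-treated controls following compound exposure; the mutations affect DNA damage repair.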

Consider `NC(CSc1nc2ccccn2c1[N+](=O)[O-])C(=O)O` (centres undefined), for which the growth inhibition in assay [1] was -26.1%; in assay [2], -40.8%; in assay [3], -30.1%; in assay [4], 5.25%; in assay [5], 8.25%; in assay [6], -18%.
On to `Cc1cc(Cl)c(O)c(C2(C(O)c3ccc(O)cc3)NC(=S)NC2=O)c1` (centres undefined), for which the growth inhibition in assay [1] was -20.4%; in assay [2] it was -17.1%; in assay [3], -25.6%; in assay [4] it was -6.5%; in assay [5], 4.95%; in assay [6], -6.75%.
In the case of `CN(C)C(=O)NCc1cccnc1`, the growth inhibition is -21.8% in assay [1]; 10.9% in assay [2]; 0.35% in assay [3]; -78.2% in assay [4]; -3.45% in assay [5]; -10.7% in assay [6].
Regarding `COc1ccc(C#N)c(-c2ccccc2)c1`, the growth inhibition is -11.2% in assay [1]; -13.2% in assay [2]; 17.5% in assay [3]; 3.05% in assay [4]; -6.25% in assay [5]; -12.3% in assay [6].
As for `c1ccc2c(c1)Cc1ccc3ccccc3c1-2`, the growth inhibition in assay [1] was 56%; in assay [2], 28.7%; in assay [3], 34.4%; in assay [4], 35.8%; in assay [5] it was 64.3%; in assay [6], 35.1%.
As for `O=C1C(c2ccccc2)=C(c2ccccc2)c2ccccc21`, the growth inhibition in assay [1] is -8.2%; in assay [2] it was 19.6%; in assay [3] it was 21%; in assay [4], -18.4%; in assay [5] it was 32%; in assay [6], 14.4%.
For `CC(C)NC(=O)CS(=O)(=O)c1ccc(N)cc1`, the growth inhibition was -2.3% in assay [1]; -11.8% in assay [2]; 2.1% in assay [3]; -0.3% in assay [4]; 30% in assay [5]; 7.7% in assay [6].
On to `CN(C)/C=C/c1ccnc2c1C(=O)c1ccccc1C2=O`, for which the growth inhibition in assay [1] was 83.7% (active); in assay [2], 90.5% (active); in assay [3], 73.3% (active); in assay [4], 67.8%; in assay [5] it was 75.5% (active); in assay [6], 92.7% (active).
On to `O=S(=O)(O)Cc1ccccc1`, for which the growth inhibition in assay [1] was -29.9%; in assay [2], -21.9%; in assay [3], -19.1%; in assay [4], -24.4%; in assay [5], 2.45%; in assay [6], 2.35%.
Regarding `CCN(CC)CC(C)(C)C(O)c1ccc(OC)c2ccccc12` (centres undefined), the growth inhibition in assay [1] is -6.15%; in assay [2] it was 7.3%; in assay [3], 17.9%; in assay [4], -26.8%; in assay [5], 9.45%; in assay [6] it was 8.8%.
For the compound `CCOc1ccc(Nc2nc(C(Cl)(Cl)Cl)cc(C(Cl)(Cl)Cl)n2)cc1CN(CC)CC`, the growth inhibition is 98.2% (active) in assay [1]; 99.1% (active) in assay [2]; 99% (active) in assay [3]; 98.1% (active) in assay [4]; 98% (active) in assay [5]; 98.8% (active) in assay [6].
`COC(=O)/C=C/c1ccc(OP(=O)(O)O)c(OC)c1`: the growth inhibition is -22.1% in assay [1]; -8.9% in assay [2]; -30.6% in assay [3]; -20.6% in assay [4]; -56.7% in assay [5]; -15.4% in assay [6].
Regarding `O=C(O)c1ccccc1C(NC(=O)N1C(=O)C=CC1=O)NC(=O)N1C(=O)C=CC1=O`, the growth inhibition was 29.2% in assay [1]; -5.1% in assay [2]; -2.85% in assay [3]; 16.4% in assay [4]; 4.8% in assay [5]; 12.8% in assay [6].
On to `Cc1nc(-c2ccccc2)ncc1C(O)CN(C)C` (centres undefined), for which the growth inhibition in assay [1] was -4.7%; in assay [2] it was -6.45%; in assay [3] it was 5.35%; in assay [4], 2.35%; in assay [5], -30.4%; in assay [6], -6.6%.
As to `Nc1nc(=O)[nH]c2n[nH]nc12`, the growth inhibition in assay [1] was -18.2%; in assay [2], -7.15%; in assay [3] it was 6.7%; in assay [4], -3.15%; in assay [5], -2.35%; in assay [6] it was 0.2%.
Consider `NC(=S)N/N=C/C1=C(Cl)c2ccccc2C1`, for which the growth inhibition in assay [1] is 7.45%; in assay [2], 6.5%; in assay [3], 1.15%; in assay [4], -4.45%; in assay [5], -2.55%; in assay [6], 13.2%.
For the compound `CCOC(=O)/C(=C/O)NC(=O)c1ccccc1`, the growth inhibition was -10.4% in assay [1]; 18.8% in assay [2]; -5.5% in assay [3]; -18.9% in assay [4]; -9.95% in assay [5]; 19.4% in assay [6].
For `CC1=Nc2ccccc2NC(C)(C)C1`, the growth inhibition in assay [1] was 30.1%; in assay [2], 23.4%; in assay [3] it was 29.5%; in assay [4], 13.9%; in assay [5], 15.2%; in assay [6], 20.4%.
On to `CCC(C#N)N(Cc1cccc(CN(C(C)=O)C(C#N)CC)c1)C(C)=O` (centres undefined), for which the growth inhibition in assay [1] is -5.9%; in assay [2] it was -11.7%; in assay [3] it was -4.15%; in assay [4], -29.9%; in assay [5] it was -25.7%; in assay [6], -43.9%.
